The record followed here is PubChem BioAssay (NCATS).

Structures are written as SMILES. Results filed as inconclusive are left out. Activity calls are given as the source filed them. Calls come from the whole dose curve; as a rule, active = well fitted curve in the direction sought with a large enough effect; inconclusive = small, poorly fitted or top-dose-only effect, or another doubt; inactive = no such curve, though single readings can be large; an effect the other way counts as inactive or inconclusive.

Sequence of Transient receptor potential cation channel subfamily V member 1 (Homo sapiens) (Q8NER1 whole entry, looked up): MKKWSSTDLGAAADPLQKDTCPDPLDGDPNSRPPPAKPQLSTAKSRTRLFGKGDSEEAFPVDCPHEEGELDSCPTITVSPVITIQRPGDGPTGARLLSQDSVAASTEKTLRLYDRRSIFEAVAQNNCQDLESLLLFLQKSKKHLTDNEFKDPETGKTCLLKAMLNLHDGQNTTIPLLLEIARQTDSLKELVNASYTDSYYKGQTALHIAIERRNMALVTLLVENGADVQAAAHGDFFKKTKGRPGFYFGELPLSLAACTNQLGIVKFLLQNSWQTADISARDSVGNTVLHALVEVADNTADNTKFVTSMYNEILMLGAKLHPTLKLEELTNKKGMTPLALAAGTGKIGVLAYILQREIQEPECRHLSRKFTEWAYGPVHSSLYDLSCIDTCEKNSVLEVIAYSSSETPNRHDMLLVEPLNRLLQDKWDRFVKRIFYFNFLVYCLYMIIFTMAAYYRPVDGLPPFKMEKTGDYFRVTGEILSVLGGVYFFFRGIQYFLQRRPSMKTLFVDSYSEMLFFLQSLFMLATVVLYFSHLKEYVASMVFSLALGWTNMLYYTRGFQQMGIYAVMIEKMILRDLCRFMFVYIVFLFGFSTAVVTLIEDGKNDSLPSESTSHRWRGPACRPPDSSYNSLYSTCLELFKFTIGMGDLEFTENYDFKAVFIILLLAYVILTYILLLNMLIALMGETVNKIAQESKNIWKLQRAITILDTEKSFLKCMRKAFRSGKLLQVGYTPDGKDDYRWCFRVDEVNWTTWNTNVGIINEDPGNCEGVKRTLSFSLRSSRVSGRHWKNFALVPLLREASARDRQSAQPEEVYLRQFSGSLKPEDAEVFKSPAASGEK
Sequence of Methanococcus maripaludis chaperonin (MmCpn) (Q6LX38 1-543): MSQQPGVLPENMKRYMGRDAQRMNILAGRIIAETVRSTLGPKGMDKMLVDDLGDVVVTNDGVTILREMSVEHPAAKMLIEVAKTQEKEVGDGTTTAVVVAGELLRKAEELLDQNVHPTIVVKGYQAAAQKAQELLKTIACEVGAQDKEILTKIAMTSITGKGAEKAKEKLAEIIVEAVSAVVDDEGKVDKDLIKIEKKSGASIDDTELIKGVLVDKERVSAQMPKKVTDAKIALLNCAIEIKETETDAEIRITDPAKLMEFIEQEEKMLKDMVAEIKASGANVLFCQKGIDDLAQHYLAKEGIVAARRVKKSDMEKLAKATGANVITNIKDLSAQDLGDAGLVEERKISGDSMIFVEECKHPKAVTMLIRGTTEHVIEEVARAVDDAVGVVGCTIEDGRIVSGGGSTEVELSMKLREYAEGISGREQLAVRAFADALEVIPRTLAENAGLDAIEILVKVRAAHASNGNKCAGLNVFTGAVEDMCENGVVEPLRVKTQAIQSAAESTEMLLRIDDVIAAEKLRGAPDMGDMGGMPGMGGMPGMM

One experiment addresses Methanococcus maripaludis chaperonin (MmCpn) (UniProt Q6LX38). In words: High-Throughput Screening for Modulators of Cytosolic Chaperonin Activity: MmCpn Primary Screen (AID 488978).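 Note: 50 nM MmCpn enzyme hydrolysing 30 µM ATP at 37 °C.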 Conditions: Purified MmCpn ATPase activity, ADP HTRF detection, 10 min; series mostly up to 76.9 µM. The gist of the method:
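Measures ATPase turnover of the M. maripaludis chaperonin (50 nM final) against 30 uM ATP over 10 min at 37C, with compound added 5 min beforehand at room temperature. ADP is quantified by HTRF immunodetection.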
A general note: In TR-FRET formats the signal depends on donor and acceptor labels being close together.
For `O=C1Cc2c([nH]c3ccc(Br)cc23)-c2ccccc2N1`, the result was inactive.
Consider `Cn1cc(C(F)(F)F)nc1-c1ccc(OCC(O)CNCCOc2ccc(O)c(C(N)=O)c2)cc1` (centres undefined), for which the result was inactive.
Turning to `CC1CNCCN1S(=O)(=O)c1cccc2cnccc12` (centres undefined), the molecule was classed as inactive.
Still for that read-out and setting: for `C[C@](Cc1ccc(O)c(O)c1)(NN)C(=O)O` the value was “inactive”; for `CN1Cc2sccc2C(c2ccc(O)c(O)c2)C1` (centres undefined), “inactive”.
On the same count and under the same terms, to `Nc1ccc(-c2ccc3ccccc3n2)cc1` belongs “inactive”; to `CC(O)C(O)[C@H]1CNc2nc(N)[nH]c(=O)c2N1` (some centres undefined), “inactive”.
Regarding `CNCCc1cnc(CCC(c2ccccc2)c2ccccc2)[nH]1`, the call was inactive.
Turning to `Oc1cc2c(cc1O)C(c1ccccc1)CNCC2` (centres undefined), the call was inactive.
Still for that read-out and setting: for `O=C(O)/C(=C/c1c(C(=O)O)[nH]c2cc(Cl)cc(Cl)c12)c1ccccc1` the value was “inactive”; for `Nc1nc2c(nc(Br)n2C2OC3COP(=O)(O)O[C@@H]3C2O)c(=O)[nH]1` (some centres undefined), “inactive”.
Same read-out and setting: to `Nc1nc2c(cnn2CCc2ccccc2)c2nc(-c3ccco3)nn12` belongs “inactive”; to `N#Cc1cc([N+](=O)[O-])c2sc(C(N)=O)[n+]([O-])c2c1`, “inactive”; to `CCCCCCCCCC(=O)NC(CN1CCOCC1)[C@H](O)c1ccccc1` (some centres undefined), “inactive”.
Turning to `Oc1ccc(/C=C/c2ccc(/C=C/c3ccc(O)cc3)c(Br)c2)cc1`, the molecule was called inactive.
Regarding `CCCCCCCCCCCCCCCCCCOC[C@H](COP(=O)([O-])OCC[N+](C)(C)C)OC`, the outcome was inactive.
On the same count and under the same terms, to `O=C(O)C1=CCCNC1` belongs “inactive”.
On the same count and under the same terms, to `S=C(S)N1CCCC1` belongs “inactive”; to `C[C@H](NC(=O)/C(C#N)=C/c1ccc(O)c(O)c1)c1ccccc1`, “inactive”.
For the molecule `CCCCCCCCCCC(C)(C)C(=O)Nc1c(OC)cc(OC)cc1OC`, the call was inactive.
On the same count and under the same terms, to `CC[C@H](NC(=O)c1c(C)c(-c2ccccc2)nc2ccccc12)c1ccccc1` belongs “inactive”; to `C=C1C[C@@]23CC[C@H]4[C@@](C)(CCC[C@@]4(C)C(=O)OC4OC(CO)C(O)C(O)C4O)[C@@H]2CC[C@]1(OC1OC(CO)C(O)C(O)C1OC1OC(CO)C(O)C(O)C1O)C3` (some centres undefined), “inactive”; to `N#CC(=C(\N)Sc1ccccc1N)/C(C#N)=C(/N)Sc1ccccc1N`, “inactive”.
As to `CCCCCCC(=O)OC1CC(C)(C)NC(C)(C)C1`, the result was inactive.
On to `OC1(c2ccc(Cl)cc2)CCN(Cc2c[nH]c3ccccc23)CC1`, for which the outcome was inactive.
On to `NCCNS(=O)(=O)c1cccc2c(Cl)cccc12`, for which the call was inactive.
With `COc1cc(/C=C(\C#N)C(=O)Nc2nnc(C(F)(F)F)s2)ccc1OCc1ccc(C(F)(F)F)cc1C(F)(F)F`, the call was inactive.
The same measure, in the same setting: to `CN(CC[C@@H](Oc1ccc(C(F)(F)F)cc1)c1ccccc1)CC(=O)O` belongs “inactive”.
On the same count and under the same terms, to `OC[C@H]1O[C@H](n2cnc3c(N[C@H]4CCC[C@@H]4O)ncnc32)[C@H](O)[C@@H]1O` belongs “inactive”.
On the same count and under the same terms, for `N#C/C(=C\c1ccc(O)c(O)c1)C(=O)NCCCNC(=O)/C(C#N)=C/c1ccc(O)c(O)c1` the value was “inactive”; for `C[C@]12C=CC(=O)C=C1CC[C@@H]1C2=CC[C@]2(C)[C@@H](C(=O)CN3CCN(c4cc(N5CCCC5)nc(N5CCCC5)n4)CC3)CC[C@@H]12`, “inactive”; for `CCc1ccc2c(-c3cccc(Cl)c3)nc(=O)n(CC)c2n1`, “inactive”.
Take `O=C1Nc2ccc(I)cc2/C1=C/c1cc(Br)c(O)c(Br)c1`: the molecule was called inactive.
In the case of `NC(=Nc1ccccc1)NC(=O)c1nc(Cl)c(N)nc1N`, the molecule was called inactive.
Consider `C[C@H]1CC2C3CCC4=CC(=O)C=C[C@]4(C)[C@@]3(Cl)[C@@H](O)C[C@]2(C)[C@@]1(O)C(=O)CO` (some centres undefined), for which the molecule was called inactive.
The same measure, in the same setting: to `O=C1NC(=O)c2cc(Nc3ccccc3)c(Nc3ccccc3)cc21` belongs “inactive”; to `CC[n+]1c(/C=C/C=C2/N(C)c3ccccc3C2(C)C)sc2ccccc21`, “inactive”; to `CSc1nc(N)c2ncn([C@@H]3O[C@H](COP(=O)(O)OP(=O)(O)O)C(O)[C@H]3O)c2n1` (some centres undefined), “inactive”.
As for `COc1ccc(CCn2nnnc2C2(c3ccc(C)cc3)CC2)cc1`, the outcome was inactive.

A further experiment has as its target Transient receptor potential cation channel subfamily V member 1 (Homo sapiens) (UniProt Q8NER1). As to the kind of experiment: HTS Assay for Compounds that Act as Enhancers of the Vanilloid Receptor 1 (AID 488979). The following applies: TRPV1-expressing cells, enhancer of channel activity, stimulated with capsaicin at EC20; series mostly up to 41.7 µM. The method in brief:
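Calcium influx kinetics via Fluo-8 (480/520 nm) in TRPV1-expressing cells, 2000/well cultured overnight at 35.5C. Compound-alone read 3 min (agonist phase), followed by EC20 capsaicin challenge for 2 min (enhancer phase).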
For the molecule `O=C1Cc2c([nH]c3ccc(Br)cc23)-c2ccccc2N1`, the outcome was inactive.
Regarding `Cn1cc(C(F)(F)F)nc1-c1ccc(OCC(O)CNCCOc2ccc(O)c(C(N)=O)c2)cc1` (centres undefined), the outcome was inactive.
Still for that read-out and setting: for `CC1CNCCN1S(=O)(=O)c1cccc2cnccc12` (centres undefined) the value was “inactive”; for `Nc1ccc(-c2ccc3ccccc3n2)cc1`, “inactive”; for `Oc1cc2c(cc1O)C(c1ccccc1)CNCC2` (centres undefined), “inactive”.
As for `O=C(O)/C(=C/c1c(C(=O)O)[nH]c2cc(Cl)cc(Cl)c12)c1ccccc1`, the outcome was inactive.
Same read-out and setting: for `CCCCCCCCCCCCCCCCCCOC[C@H](COP(=O)([O-])OCC[N+](C)(C)C)OC` the value was “inactive”; for `O=C(O)C1=CCCNC1`, “inactive”.
Consider `S=C(S)N1CCCC1`, for which the result was inactive.
Still for that read-out and setting: to `C[C@H](NC(=O)/C(C#N)=C/c1ccc(O)c(O)c1)c1ccccc1` belongs “inactive”.
Still for that read-out and setting: for `CC[C@H](NC(=O)c1c(C)c(-c2ccccc2)nc2ccccc12)c1ccccc1` the value was “inactive”; for `N#C/C(=C\c1ccc(O)c(O)c1)C(=O)NCCCNC(=O)/C(C#N)=C/c1ccc(O)c(O)c1`, “inactive”; for `O=C1Nc2ccc(I)cc2/C1=C/c1cc(Br)c(O)c(Br)c1`, “inactive”.
As for `NC(=Nc1ccccc1)NC(=O)c1nc(Cl)c(N)nc1N`, the outcome was inactive.
Still for that read-out and setting: for `O=C1NC(=O)c2cc(Nc3ccccc3)c(Nc3ccccc3)cc21` the value was “inactive”.
